# In PubChem BioAssay AID720575 (National Center for Advancing Translational Sciences (NCATS), 2013):
# The other results are listed elsewhere or left out. Entries that show only a call come without a potency. Results filed as inconclusive are left out. The source made the active and inactive calls. The call rests on the fitted dose curve; in most records, active means well fitted inhibition curve with a large enough effect; inconclusive means small, poorly fitted or top-dose-only effect; inactive means no such curve, though single readings can be large or run the other way.
# Test: qHTS Assay for Inhibitors of Hepatitis C Virus (HCV): Confirmation Assay for Cherry-picked Compounds
# Settings: Potency: inhibition
# Description: Hepatitis C virus (HCV) infects about 200 million people in the world. Many infected people progress to chronic liver disease including cirrhosis with a risk of developing liver cancer. To date, there is no effective vaccine for hepatitis C. Current therapy based on interferon is only effective in about half of the patients and is associated with significant adverse effects. The fraction of people with HCV who can complete a successful treatment is estimated to be no more than 10 percent. Recent development of direct-acting antivirals against HCV, such as protease and polymerase inhibitors, is promising but still requires combination with peginterferon and ribavirin for maximal efficacy. In addition, these agents are associated with high rate of resistance and many have significant side effects. Due to the lack of a culture system for infectious HCV, the search for new HCV drugs has been greatly hampered. […] High-throughput screening (HTS) with an infectious HCV system would cover the complete spectrum of potentially druggable targets in all stages of HCV lifecycle, and would have more biological relevance than other cell-based assays. […]
# Cells were plated in a 1536-wel tissue culture grade plates at a final concentration of 1,000 cells/well (3 uL volume). […] The luciferase activity was read for 15 sec using the PerkinElmenr ViewLux plate reader.
# Further: nearly all actives have a fitted effect of over 80% in size.
row,Compound,Potency
1,CC1=CC(=Cc2sc3ccccc3[n+]2C)C=C(C)O1,4.99 µM (active)
2,CC[N+]1(C)CCCC(OC(=O)C(O)(c2ccccc2)c2ccccc2)C1 (configuration not stated),inactive
